# Data published in PubChem BioAssay AID493175 (National Center for Advancing Translational Sciences (NCATS), 2011).
# Records with an inconclusive call do not appear. Calls of active or inactive are those of the source. The call rests on the fitted dose curve; in most records, active means well fitted curve in the direction sought with a large enough effect; inconclusive means small, poorly fitted or top-dose-only effect, or another doubt; inactive means no such curve, though single readings can be large or run the other way.
# Biological target: Luciferin 4-monooxygenase (Photinus pyralis) (UniProt P08659)
# Sequence (P08659 whole entry, looked up): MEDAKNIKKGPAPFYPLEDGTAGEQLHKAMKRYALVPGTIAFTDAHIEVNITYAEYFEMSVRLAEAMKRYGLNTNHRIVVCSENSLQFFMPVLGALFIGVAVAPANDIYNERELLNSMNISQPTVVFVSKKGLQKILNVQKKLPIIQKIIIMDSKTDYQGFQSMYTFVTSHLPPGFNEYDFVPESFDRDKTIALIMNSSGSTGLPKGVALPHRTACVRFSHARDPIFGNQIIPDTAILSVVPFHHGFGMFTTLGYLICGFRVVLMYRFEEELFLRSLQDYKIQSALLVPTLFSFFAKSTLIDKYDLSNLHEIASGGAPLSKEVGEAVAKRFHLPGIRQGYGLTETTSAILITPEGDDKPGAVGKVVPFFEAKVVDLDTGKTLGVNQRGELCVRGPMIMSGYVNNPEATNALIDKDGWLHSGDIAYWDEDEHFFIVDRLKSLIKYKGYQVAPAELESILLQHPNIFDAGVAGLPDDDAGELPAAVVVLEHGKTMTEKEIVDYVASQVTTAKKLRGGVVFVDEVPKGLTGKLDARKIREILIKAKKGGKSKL
# Assay: miR-21 counterscreen using purified firefly luciferase
# Settings: purified P. pyralis luciferase, luminescence; series mostly up to 57.5 µM; activity change, negative = inhibition: at the top concentration
# Text: MLPCN Grant: 1 R21 NS059478-01 Assay Provider: Qihong Huang, The Wistar Institute NCGC Assay Overview: MicroRNAs (miRNAs) are endogenously encoded small (~20-25 nucleotides), nonprotein-coding RNAs that are involved in post-transcriptional repression of target messenger RNAs (mRNAs) (Le and Hannon, 2004). Estimated to be involved in the regulation of 30% of all protein-coding mRNAs (Filipowicz et al., 2008), miRNAs play a significant role in many biological processes including cellular differentiation and tissue development (Ghildiyal and Zamore, 2009). […] Compounds active in the miR-21 FLuc assay were clustered using Leadscope and active chemical series were prioritized based on chemical properties, potential for medicinal chemistry optimization, and SAR. Within each chemical series, representative compounds were re-acquired to test for activity in a secondary assay based on the quality of their CRC, efficacy, and potency. This secondary assay to determine if compounds active in the miR-21 FLuc assay were just luciferase inhibitors. Compounds found active in both the miR-21 FLuc and purified FLuc assays are considered as false positives. Keywords: NIH Roadmap, MLPCN, MLSMR, qHTS, miR-21, firefly luciferase, FLuc, miRNA.
# NCGC Assay Protocol Summary: Reagents: 50mM Tris acetate, pH 7.5; 10mM Mg acetate; 10uM D-luciferin (Sigma #L9504); 10uM ATP; 0.01% Tween-20; 0.05% BSA; 10nM P. pyralis luciferase (Sigma #L9506) Control compounds used were two known firefly luciferase inhibitors (compounds (2) and (5) in Auld et al., 2010), and DMSO. Assay Summary: Three microliters containing firefly luciferase substrates in buffer (final concentrations: 50mM Tris acetate, pH 7.5, 10mM Mg acetate, 0.01% Tween-20, 0.05% BSA, 10uM D-luciferin, and 10uM ATP) are dispensed into each well of a Greiner white, solid-bottom 1536-well format plate using a flying reagent dispenser (FRD). These assay plates were then treated with 23nL of compound or DMSO using a Kalypsys pin tool, which allows for delivery of a 6-point interplate titration of each compound to the assay plate (quantitative HTS), with a final compound concentrations ranging from approximately 60 µM to 7pM. One microliter of firefly luciferase in […] Tris-acetate buffer was then delivered by FRD to each well for a final enzyme concentration of 10nM. Luciferase activity was then measured using a ViewLux CCD imager (PerkinElmer), with an average exposure time of 2-30 seconds (2X binning, medium/high gain).
row,SMILES,"activity change, negative = inhibition"
1,COc1ccc(CNc2n[nH]c(-c3ccco3)n2)cc1OC,-7.47% (inactive)
2,c1ccc(C2=Nn3c(nnc3-c3cc(-c4ccccc4)n[nH]3)SC2)cc1,-18.1% [at 2.3 µM] (inactive)
3,CCC(Oc1ccccc1F)C(=O)N1CCC(c2nc3ccccc3s2)CC1 (stereo not given),3.23% (inactive)
4,COCc1cc(C)nc2sc(C(=O)OC(C)C)c(N)c12,-1.1% [at 2.3 µM] (inactive)
5,C[C@]12CC[C@H]3C(=CCc4cc(O)ccc43)[C@@H]1CCC2=O,-18.3% (inactive)
6,CN(C)c1ccc(CNc2nc(-c3ccco3)nn2S(C)(=O)=O)cc1,1.82% (inactive)
7,CCS(=O)(=O)c1ncc(Cl)c(C(=O)N(Cc2ccccc2)c2ccc(OC)cc2)n1,-13.7% (inactive)
8,CC(=O)Nc1nc2c(C)cc(NC(=O)C3CCCCC3)cc2s1,-12.1% (inactive)
9,COc1ccc(OCC(=O)Nc2ccc(-c3nc4cc(C)c(C)cc4o3)cc2)cc1,-0.217% (inactive)
10,CCS(=O)(=O)c1oc(-c2ccc(F)cc2)nc1S(=O)(=O)c1ccccc1,0.873% (inactive)
11,Cc1cccc(OCc2nnc(SCC(=O)Nc3ccc(N4CCOCC4)cc3)o2)c1,0.777% (inactive)
12,Cc1ccccc1Nc1nc(N)nc(CN(C)c2ccccc2)n1,0.346% (inactive)
13,COc1ccc(Nc2cc(C(=O)NCCCN3CCN(c4ccc(OC)cc4)CC3)c3ccccc3n2)cc1,-6.17% (inactive)
14,COc1ccccc1C(=O)n1nc(-c2ccco2)nc1NCc1ccc(Cl)cc1,0.108% (inactive)
15,CCC(C)S(=O)(=O)c1oc(-c2cccs2)nc1S(=O)(=O)c1ccccc1 (stereo not given),-12.1% (inactive)
16,Cc1ccc(SCC(=O)Nc2ccc3oc(-c4ccc(F)cc4)nc3c2)cc1,-1.61% (inactive)
17,Cc1cccc(-n2nnc(-c3nc(-c4cccs4)no3)c2N)c1,-6.42% (inactive)
18,CCCn1c(=O)c2sccc2n2c(CCCC(=O)Nc3ccc(Oc4ccc(Cl)cc4)cc3)nnc12,-2.62% (inactive)
19,Cc1cccc(-c2nnc(SCC(=O)Nc3ccc(C)c(C)c3)o2)c1,4.4% (inactive)
20,CC(C)S(=O)(=O)c1oc(-c2cccs2)nc1S(=O)(=O)c1ccc(F)cc1,-14.5% (inactive)

row,SMILES,"activity change, negative = inhibition"
1,Cc1ccc(CNc2nc(-c3ccco3)nn2S(C)(=O)=O)cc1,1.57% (inactive)
2,CC(C)S(=O)(=O)c1oc(-c2ccc(F)cc2)nc1S(=O)(=O)c1ccc(F)cc1,-2.87% (inactive)
3,COc1ccc(-n2nnc(-c3nc(-c4cccs4)no3)c2N)cc1OC,-9.69% (inactive)
4,CS(=O)(=O)c1ncc(Cl)c(C(=O)Nc2ccc3ccccc3c2)n1,-2.43% (inactive)
5,C/C(=N\NC(=O)c1cccs1)c1ccncc1,-17.6% (inactive)
6,COc1ccc(NCc2cccn2-c2nnc(N3CCC(C)CC3)s2)c(OC)c1,-18.9% (inactive)
7,Nc1c(-c2nc(-c3cccs3)no2)nnn1-c1cccc(F)c1,-11.2% (inactive)
8,Cc1ccc2c(C)c(C(=O)N(C)C(C)c3ccncn3)oc2c1C (stereo not given),2.25% (inactive)
9,COc1cccc(C(=O)Nc2ccc3nc(N4CCN(c5ncccn5)CC4)cc(C)c3c2)c1OC,-18.1% (inactive)
10,CCc1nonc1NC(=O)c1oc2cc(C)c(C)cc2c1C,3.62% (inactive)
11,Cc1ccc(-n2nnc(-c3nc(-c4cccs4)no3)c2N)cc1C,-14.9% (inactive)
12,COc1nc(Nc2cccc(C(F)(F)F)c2)nc(OC)n1,-6.49% (inactive)
13,Cc1cc(C)n2c(SCc3ccccc3Cl)nnc2n1,-9.49% (inactive)
14,Cc1ccccc1OCCn1cnc2c(N)ncnc21,-2.86% (inactive)
15,Cc1cc(Nc2cccc(C(F)(F)F)c2)nc2ccc(NC(=O)c3cccnc3)cc12,1.05% (inactive)
16,O=C(CSc1nnc(-c2ccccn2)o1)Nc1cccc(Cl)c1,-13.8% (inactive)
17,COc1ccccc1CNC(=O)CCC1N=C2c3ccccc3N=C(SCc3cccc(Cl)c3)N2C1=O (stereo not given),-1.95% (inactive)
18,O=C(CSc1nnc(-c2ccc(C(F)(F)F)cn2)o1)Nc1cccc(Cl)c1,-0.604% (inactive)
19,Cn1c(=O)[nH]c2cc(-c3noc(-c4ccc(F)cc4)n3)ccc21,-17.8% (inactive)
20,CC(C)(C)c1ccc(NC(=O)CSc2nnc(-c3n[nH]c4ccccc34)o2)cc1,-19.9% (inactive)
